Data published in PubChem BioAssay (NCATS).
Results filed as inconclusive are left out. Active and inactive are the calls of the source. The call rests on the fitted dose curve; in most records, active means well fitted cell-killing curve with a large enough effect; inconclusive means small, poorly fitted or top-dose-only effect; inactive means flat fitted curve, though single readings scatter.

test: qHTS of pediatric cancer cell lines to identify multiple opportunities for drug repurposing: Primary screen for RD cells (AID 1347104); conditions: RD rhabdomyosarcoma viability, CellTiter-Glo luminescence, 48 h; series mostly up to 46 µM; activity change, negative = cytotoxic: at the top concentration; further: nearly all actives have a fitted effect of over 55% in size
Description: Drug repurposing or repositioning has been offered as a strategy for drug development in oncology programs. This approach has special potential for childhood cancers and other rare or orphan diseases, where the expected return on new drug development has been a disincentive to pharmaceuticals. […] In this project we exploit the poly-pharmacology of drugs to discover new indications via phenotypic screening of a panel of 19 well-characterized cell lines derived from solid tumors seen in children and adolescents. The goal is to identify approved drugs with previously unrecognized anticancer properties that has the potential to reveal new mechanisms and biological processes involved in carcinogenesis or drug resistance. We employed a titration-based paradigm (quantitative high-throughput screening or qHTS), where all compounds were tested at multiple concentrations for their effect on cell viability. Concentration-response curves (CRCs) were derived directly from the primary screen, and both potency and efficacy values were used to identify compounds with robust bioactivity profiles. We screened the NIH Chemical Genomics Center (NCGC) Pharmaceutical Collection (NPC) and Mechanism Interrogation Plate (MIPE) small molecule collections of approved and investigational compounds against these cell lines; and measured metabolically active cells after 48 hours of compound treatment as a proxy for cell viability. […] Assay Submitter: Nathalia J. Martinez, National Center for Advancing Translational Sciences, National Institutes of Health, Rockville, MD, USA; email: natalia.martinez@nih.gov Shen, M et al. Quantitative high-throughput phenotypic screening of pediatric cancer cell lines identifies multiple opportunities for drug repurposing. Oncotarget 2017 Dec 19;9(4):4758-4772. PMID 29435139.
The cells were obtained from University of North Carolina (UNC), Pediatric Preclinical Testing Program (PPT), and Coriell Institute (CI). qHTS cell viability assay: Cells were assayed in growth media at a density of 500-1,000 cells/well. Five microliters of cells were dispensed into 1,536-well, white, solid-bottom, TC-treated plates (Greiner Bio One) using a multidrop dispenser and incubated at 37 degrees C, 5% CO2, under a humidified atmosphere for 5 hours. Twenty-three nanoliters of compounds and controls (neutral control DMSO or positive control bortezomib at final concentration of 2.3 µM) were subsequently transferred by Kalypsys pintool. For primary screens, the MIPE collection was tested at 11-point dilutions (final concentrations range from 0.78 nM to 46 µM) and the NPC collection at 8-point dilutions (final concentrations range from 0.59 nM to 46 µM). Compounds tested in follow-up screens were assayed at 11-point dilutions. Cells were incubated for 48 hours, followed by addition of 3 µL of CellTiter-Glo (Promega). After a 15 min incubation at room temperature, samples were analyzed for luminescence intensity using a ViewLux High-throughput CCD imager equipped with clear filters.
Potency means the concentration at half of the fitted maximal effect.

With CC1(C)OC[C@@H](COC(=O)CCc2ccc(OC[C@@H](O)CNCCNC(=O)N3CCOCC3)cc2)O1 as the compound, how does the “activity change, negative = cytotoxic” value read?
The value was 2.26% (inactive).

With CC(=O)OCC(=O)[C@@]1(OC(C)=O)[C@@H](C)C[C@H]2[C@@H]3C[C@H](F)C4=CC(=O)C=C[C@]4(C)[C@@]3(F)[C@@H](O)C[C@@]21C as the compound, how does the “activity change, negative = cytotoxic” value read?
Its value is 1.85% (inactive).

For CC(Cc1cccc(C(F)(F)F)c1)NCCOC(=O)c1ccccc1 (stereo not given), which “activity change, negative = cytotoxic” value is on record?
The value was -3.59% (inactive).

With C/C=C/c1ccc(OC)cc1 as the compound, how does the “activity change, negative = cytotoxic” value read?
Its value is 11.5% (inactive).

Which Potency does the source give for CCCCCCCCCCCCCCCC[N+](C)(C)CC here?
The Potency was 13.3 µM (active).

Which “activity change, negative = cytotoxic” value does the source give for NC(=O)c1cc[n+](CC2=C(C(=O)[O-])N3C(=O)[C@@H](NC(=O)Cc4cccs4)[C@H]3SC2)cc1 here?
The value was 7.25% (inactive).

For CC[C@@H](CO)NCCN[C@@H](CC)CO, which “activity change, negative = cytotoxic” value is on record?
Its value is 12% (inactive).

Which “activity change, negative = cytotoxic” value does the source give for CN(C)CC/C=C1/c2ccccc2COc2ccc(CC(=O)O)cc21 here?
Its value is 6.68% (inactive).

For CC(=O)OCC(=O)[C@@]12N=C(C)O[C@@H]1C[C@H]1[C@@H]3CCC4=CC(=O)C=C[C@]4(C)[C@H]3[C@@H](O)C[C@@]12C, which “activity change, negative = cytotoxic” value is on record?
Its value is 10.1% (inactive).

Which “activity change, negative = cytotoxic” value does the source give for CCN(CC)C(=O)N1CCN(C)CC1 here?
The value was 4.17% (inactive).

With Cc1ccc(O)c2ncccc12 as the compound, how does the Potency read?
The Potency was 8.41 µM (active).

Which “activity change, negative = cytotoxic” value does the source give for CN=C(NC#N)NCCSCc1csc(N=C(N)N)n1 here?
Its value is 11.5% (inactive).

Which “activity change, negative = cytotoxic” value does the source give for CCCCC(=O)O[C@]1(C(=O)CO)CC[C@H]2[C@@H]3CCC4=CC(=O)CC[C@]4(C)[C@H]3[C@@H](O)C[C@@]21C here?
The value was 8.34% (inactive).

With C[C@]12CC[C@H]3[C@@H](CCC4=CC(=O)CC[C@@]43C)[C@@H]1CC[C@@H]2C(=O)CO as the compound, how does the “activity change, negative = cytotoxic” value read?
Its value is -5.78% (inactive).

With O=C1[C@H]2CCCC[C@H]2C(=O)N1CCCCN1CCN(c2nsc3ccccc23)CC1 as the compound, how does the “activity change, negative = cytotoxic” value read?
Its value is -12.5% (inactive).

With CC(=O)Oc1ccc(C(=C2CCCCC2)c2ccc(OC(C)=O)cc2)cc1 as the compound, how does the “activity change, negative = cytotoxic” value read?
The value was 7.09% (inactive).

Which “activity change, negative = cytotoxic” value does the source give for Cc1c(C(N)=O)cc([N+](=O)[O-])cc1[N+](=O)[O-] here?
Its value is -1.27% (inactive).

Which “activity change, negative = cytotoxic” value does the source give for CN1CCC[C@@H]1c1cccnc1 here?
Its value is 2.64% (inactive).

Which “activity change, negative = cytotoxic” value does the source give for COc1cc2c(cc1OC)[C@@H]1CC(=O)[C@@H](CC(C)C)CN1CC2 here?
The value was 7.64% (inactive).

With O=C1OCCN1/N=C/c1ccc([N+](=O)[O-])o1 as the compound, how does the “activity change, negative = cytotoxic” value read?
The value was -0.559% (inactive).

For C[C@]12C=CC(=O)C=C1[C@@H](F)C[C@@H]1[C@@H]2[C@@H](O)C[C@@]2(C)[C@H]1CC[C@]2(O)C(=O)CO, which “activity change, negative = cytotoxic” value is on record?
The value was 11.3% (inactive).

Which “activity change, negative = cytotoxic” value does the source give for O=C(COc1ccc(Cl)cc1)N1CCN(Cc2ccc3c(c2)OCO3)CC1 here?
Its value is -15.8% (inactive).

With C[C@]12C=CC(=O)C=C1CC[C@@H]1[C@@H]2[C@@H](O)C[C@@]2(C)[C@H]1CC[C@]2(O)C(=O)CO as the compound, how does the “activity change, negative = cytotoxic” value read?
The value was -1.2% (inactive).

Which “activity change, negative = cytotoxic” value does the source give for CCN(CC)CCNC(=O)COc1ccc(Cl)cc1 here?
Its value is 1.27% (inactive).

With Cc1onc(-c2c(Cl)cccc2Cl)c1C(=O)N[C@@H]1C(=O)N2[C@@H]1SC(C)(C)[C@@H]2C(=O)O as the compound, how does the “activity change, negative = cytotoxic” value read?
Its value is 13.9% (inactive).

For CC(C)n1nc(-c2cc3cc(O)ccc3[nH]2)c2c(N)ncnc21, which Potency is on record?
The Potency was 8.41 µM (active).

For CCCN1CCCC[C@H]1C(=O)Nc1c(C)cccc1C, which “activity change, negative = cytotoxic” value is on record?
The value was 11.2% (inactive).

Which “activity change, negative = cytotoxic” value does the source give for COc1cccc(OC)c1C(=O)N[C@@H]1C(=O)N2[C@@H]1SC(C)(C)[C@@H]2C(=O)O here?
The value was 7.66% (inactive).

Which “activity change, negative = cytotoxic” value does the source give for Oc1cc(O)c2c(c1)O[C@H](c1ccc(O)c(O)c1)[C@H](O)C2 here?
The value was 5.27% (inactive).

For CCC(=O)c1c(O)cc(O)cc1O, which “activity change, negative = cytotoxic” value is on record?
Its value is 7.35% (inactive).

With O=C(CCCN1CCC(O)(c2ccc(Br)cc2)CC1)c1ccc(F)cc1 as the compound, how does the “activity change, negative = cytotoxic” value read?
Its value is -15.9% (inactive).

For NC(CO)(CO)CO, which “activity change, negative = cytotoxic” value is on record?
The value was 16.9% (inactive).

Which activity change, negative = cytotoxic does the source give for CCn1cc(C(=O)O)c(=O)c2cnc(N3CCCC3)nc21 here?
The activity change, negative = cytotoxic was -0.58% [at 9.22 µM] (inactive).

Which “activity change, negative = cytotoxic” value does the source give for CC(C)COC(=O)c1ccc(N)cc1 here?
The value was 9.5% (inactive).

For O=C(O)CCCCC(=O)O, which “activity change, negative = cytotoxic” value is on record?
Its value is 12.4% (inactive).

For O=c1c(-c2ccccc2)c1-c1ccccc1, which Potency is on record?
The Potency was 18.8 µM (active).

With C[C@@H]1CN(CCCn2c3ccccc3c3ccccc32)C[C@H](C)N1 as the compound, how does the Potency read?
The Potency was 26.6 µM (active).

Which “activity change, negative = cytotoxic” value does the source give for CCOC(=O)OC(C)OC1=C(C(=O)Nc2ccccn2)N(C)S(=O)(=O)c2ccccc21 (stereo not given) here?
Its value is 12.4% (inactive).

Which activity change, negative = cytotoxic does the source give for NC[C@H]1O[C@H](O[C@H]2[C@H](O[C@@H]3O[C@H](CO)[C@@H](O)[C@H]3O)C(O)[C@H](N)C[C@@H]2N)[C@H](N)[C@@H](O)[C@@H]1O (stereo not given in full) here?
Its activity change, negative = cytotoxic is 14% [at 9.22 µM] (inactive).

With OC(CCN1CCCCC1)(c1ccccc1)c1ccccc1 as the compound, how does the “activity change, negative = cytotoxic” value read?
Its value is -2.21% (inactive).
